Assay [1] is described as follows: small molecules captured by biotinylated probe aFSTL3 – biochemical, small-molecule microarray, fluorescence 635/667, stem cell growth factor project, primary screen (AID 1064).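 Also: measures binding of the biotinylated anti-FSTL3 antibody to printed compounds.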 As to conditions: higher = more signal.
Assay [2] in a line: binders from COS7 lysate, DM2A8 probe, primary screen, torsin A project, cell lysate, small-molecule microarray, fluorescence 635/667 (AID 1065). As to conditions: higher = more signal, COS7 lysate expressing mutant human TOR1A.
The nature of assay [3]: small molecules captured by biotinylated probe aFGF2 – biochemical, small-molecule microarray, fluorescence 635/667, stem cell growth factor project, primary screen (AID 1067).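 Also: measures binding of biotinylated aFGF2 protein to printed compounds on slides; z-score merges feature fluorescence and signal-to-noise across triplicate slides.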 As to conditions: higher = more signal.
Assay [4] in a line: small molecules captured by biotinylated probe aFGF10 – biochemical, small-molecule microarray, fluorescence 635/667, stem cell growth factor project, primary screen (AID 1071).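 Also: score merges 667 nm spot intensity and signal to noise from triplicate slides.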 As to conditions: higher = more signal.
For assay [5], the target named is Neurogenic locus notch homolog protein 2 (Homo sapiens) (UniProt Q04721). Nature of the assay: small molecules binding Notch2 protein – biochemical, small-molecule microarray, 635 nm fluorescence, stem cell growth factors, primary screen (AID 1073). The settings on record: higher = more signal.
Sequence of Neurogenic locus notch homolog protein 2 (Homo sapiens) (Q04721 whole entry, looked up, canonical isoform): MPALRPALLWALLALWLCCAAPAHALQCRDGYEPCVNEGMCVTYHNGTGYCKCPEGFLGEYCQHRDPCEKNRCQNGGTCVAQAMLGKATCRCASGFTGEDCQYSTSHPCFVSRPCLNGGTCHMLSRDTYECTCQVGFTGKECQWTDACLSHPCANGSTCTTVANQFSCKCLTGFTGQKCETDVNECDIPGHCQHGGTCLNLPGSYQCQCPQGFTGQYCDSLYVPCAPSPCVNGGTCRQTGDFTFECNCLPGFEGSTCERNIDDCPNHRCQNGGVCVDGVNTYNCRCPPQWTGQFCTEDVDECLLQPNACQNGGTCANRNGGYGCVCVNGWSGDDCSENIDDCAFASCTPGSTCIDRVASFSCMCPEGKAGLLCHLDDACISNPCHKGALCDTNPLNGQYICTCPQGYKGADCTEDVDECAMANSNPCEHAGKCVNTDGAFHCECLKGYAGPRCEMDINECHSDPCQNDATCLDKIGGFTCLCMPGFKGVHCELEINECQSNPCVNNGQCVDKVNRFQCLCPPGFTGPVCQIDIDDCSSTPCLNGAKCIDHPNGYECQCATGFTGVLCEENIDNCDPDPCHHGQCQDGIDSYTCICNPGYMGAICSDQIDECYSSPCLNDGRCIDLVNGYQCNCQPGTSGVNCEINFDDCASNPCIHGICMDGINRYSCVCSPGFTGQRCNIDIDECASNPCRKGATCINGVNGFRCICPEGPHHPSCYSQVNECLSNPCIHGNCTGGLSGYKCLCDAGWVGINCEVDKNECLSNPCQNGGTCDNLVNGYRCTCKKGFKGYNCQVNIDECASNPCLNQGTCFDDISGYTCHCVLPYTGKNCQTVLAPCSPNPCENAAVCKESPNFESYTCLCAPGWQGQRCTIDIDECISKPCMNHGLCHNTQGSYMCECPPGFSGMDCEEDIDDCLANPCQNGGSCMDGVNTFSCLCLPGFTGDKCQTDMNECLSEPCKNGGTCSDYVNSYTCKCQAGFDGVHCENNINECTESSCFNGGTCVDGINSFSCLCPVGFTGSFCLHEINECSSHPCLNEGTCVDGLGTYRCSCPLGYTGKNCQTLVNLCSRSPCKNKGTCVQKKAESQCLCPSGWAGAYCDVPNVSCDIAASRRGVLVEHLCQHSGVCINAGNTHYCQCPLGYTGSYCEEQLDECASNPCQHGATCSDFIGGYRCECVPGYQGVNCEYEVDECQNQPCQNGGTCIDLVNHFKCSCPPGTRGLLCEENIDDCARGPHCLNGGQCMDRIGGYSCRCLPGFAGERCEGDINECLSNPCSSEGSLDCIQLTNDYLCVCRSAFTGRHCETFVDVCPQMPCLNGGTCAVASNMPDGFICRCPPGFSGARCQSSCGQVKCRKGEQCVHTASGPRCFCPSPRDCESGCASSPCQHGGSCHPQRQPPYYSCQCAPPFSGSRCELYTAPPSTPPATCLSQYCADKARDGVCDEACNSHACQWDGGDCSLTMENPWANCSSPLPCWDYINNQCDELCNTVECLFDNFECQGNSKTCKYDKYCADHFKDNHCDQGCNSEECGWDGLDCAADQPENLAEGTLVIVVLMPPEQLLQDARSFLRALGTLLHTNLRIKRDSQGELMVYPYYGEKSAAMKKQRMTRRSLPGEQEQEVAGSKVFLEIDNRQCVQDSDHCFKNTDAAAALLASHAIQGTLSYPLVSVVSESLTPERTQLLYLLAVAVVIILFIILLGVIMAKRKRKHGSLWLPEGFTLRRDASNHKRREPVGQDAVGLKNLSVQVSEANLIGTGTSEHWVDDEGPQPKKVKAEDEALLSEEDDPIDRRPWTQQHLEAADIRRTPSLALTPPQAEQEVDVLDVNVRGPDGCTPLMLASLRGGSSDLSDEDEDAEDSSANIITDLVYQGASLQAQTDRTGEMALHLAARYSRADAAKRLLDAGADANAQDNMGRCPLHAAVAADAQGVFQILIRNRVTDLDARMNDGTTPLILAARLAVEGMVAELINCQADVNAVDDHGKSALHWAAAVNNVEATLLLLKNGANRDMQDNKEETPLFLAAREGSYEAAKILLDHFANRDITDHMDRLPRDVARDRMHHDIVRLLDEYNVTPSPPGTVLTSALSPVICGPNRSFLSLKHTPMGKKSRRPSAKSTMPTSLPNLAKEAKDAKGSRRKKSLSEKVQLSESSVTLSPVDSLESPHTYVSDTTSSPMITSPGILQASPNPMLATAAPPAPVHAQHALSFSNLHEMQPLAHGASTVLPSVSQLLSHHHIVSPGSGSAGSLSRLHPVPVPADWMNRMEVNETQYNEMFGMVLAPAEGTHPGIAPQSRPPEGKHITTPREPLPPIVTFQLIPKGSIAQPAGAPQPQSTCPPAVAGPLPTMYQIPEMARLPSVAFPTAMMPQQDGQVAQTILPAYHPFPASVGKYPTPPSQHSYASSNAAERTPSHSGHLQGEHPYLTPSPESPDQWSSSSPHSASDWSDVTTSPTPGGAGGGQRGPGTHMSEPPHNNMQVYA
Assay [6] addresses Pro-neuregulin-1, membrane-bound isoform (Homo sapiens) (UniProt Q02297). In words: small molecules binding neuregulin-1 protein – biochemical, small-molecule microarray, fluorescence 635/667, psychiatric disease protein project, primary screen (AID 1075).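 Also: score combines 667 nm spot fluorescence with signal to noise.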 The settings on record: NRG1 binding, 635 nm fluorescence, higher = more signal.
The subject of assay [7] is Neuregulin-1 EGF-like domain. Nature of the assay: small molecules binding NRG1 EGF domain – biochemical, small-molecule microarray, 635 nm fluorescence, primary screen (AID 1081).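 Also: binding of the protein to compounds printed on small-molecule microarray slides.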 The settings on record: higher = more signal.
Assay [8] in a line: FRG1 expression reporter modulators in myotubes – cell-based, C2C12 myotubes, firefly/Renilla luciferase, luminescence, FRG1 inhibition for FSHD, primary screen (AID 1084). The settings on record: FRG1 promoter luciferase, higher = more signal, called active from +8 up or from −8 down.
The nature of assay [9]: small molecules captured by biotinylated probe aFST – biochemical, small-molecule microarray, fluorescence 635/667, stem cell growth factor project, primary screen (AID 1086).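 Also: score merges 667 nm fluorescence with signal-to-noise of each printed compound spot.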 As to conditions: higher = more signal.
Assay [10] in a line: binders of probe aHhip on microarray, primary screen, stem cell growth factor project, biochemical, small-molecule microarray, fluorescence 635/667 (AID 1087).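 Also: score merges spot fluorescence at 667nm with spot signal to noise ratio.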 The settings on record: higher = more signal.

Active and inactive are the calls of the source.

Sequence of Pro-neuregulin-1, membrane-bound isoform (Homo sapiens) (Q02297 whole entry, looked up, the tested form may be a part, canonical isoform): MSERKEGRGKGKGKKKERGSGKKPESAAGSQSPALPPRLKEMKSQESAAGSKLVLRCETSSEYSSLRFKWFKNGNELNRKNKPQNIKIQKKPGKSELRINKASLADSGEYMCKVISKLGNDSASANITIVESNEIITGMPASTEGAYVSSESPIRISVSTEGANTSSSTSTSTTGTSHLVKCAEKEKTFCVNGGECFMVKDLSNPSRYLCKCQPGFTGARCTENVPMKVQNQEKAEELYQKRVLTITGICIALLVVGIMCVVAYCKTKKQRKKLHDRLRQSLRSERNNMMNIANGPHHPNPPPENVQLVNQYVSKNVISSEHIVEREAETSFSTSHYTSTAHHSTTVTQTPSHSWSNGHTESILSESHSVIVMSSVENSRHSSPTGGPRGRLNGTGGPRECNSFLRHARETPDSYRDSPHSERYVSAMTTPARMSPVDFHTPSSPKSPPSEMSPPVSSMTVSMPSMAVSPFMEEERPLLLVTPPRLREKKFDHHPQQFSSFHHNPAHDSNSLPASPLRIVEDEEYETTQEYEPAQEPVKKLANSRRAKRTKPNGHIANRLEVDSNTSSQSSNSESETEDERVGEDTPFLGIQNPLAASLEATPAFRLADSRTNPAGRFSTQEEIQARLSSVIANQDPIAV

As for `CC(C)N1C(=O)[C@@]2(c3ccc([N+](=O)[O-])cc3)CC(=O)N(C3CCCCC3)[C@@H]2c2ccc(CO)cc21`, the composite z-score is -0.437 in assay [1]; 0.0633 in assay [2]; -0.151 in assay [3]; -0.0689 in assay [4]; -0.465 in assay [5]; -0.299 in assay [6]. The composite z-score in [7] was 0.209; in assay [9] it was -0.293; in assay [10], -0.118. The z-score in assay [8] was 1.25 (inactive).

On to `[N-]=[N+]=Nc1ccccc1[C@@H]1OC(c2ccc(OCCCO)cc2)=N[C@]1(CCS(=O)(=O)c1ccccc1)C(=O)NCCN1CCOCC1`, for which the composite z-score in assay [1] was found to be 0.483; in assay [2], 1.88; in [3] it was 0.0315; in assay [4], 0.664; in assay [5] it was 1.58; in [6] it was 0.806. The composite z-score in assay [7] was found to be 1.25; in assay [9], 0.925; in assay [10], 0.417. Further, the z-score in assay [8] was 1.2 (inactive).

Turning to `CCOc1cc(C(O)C2C=CC3C(=O)N(C)C(=O)C3N2N2CCCCC2)ccc1O` (stereo not given), the composite z-score was -0.152 in assay [1]; 0.38 in assay [2]; 0.0421 in assay [3]; 0.348 in [4]; 0.885 in assay [5]; 1.45 in [6]. For the same molecule, the composite z-score in assay [7] turned out to be 0.496; in assay [9], 0.707; in assay [10] it was 0.0139. Besides, the z-score in [8] is 0.133 (inactive).

On to `C=C(COC)/C(=C/C[C@@H](OC(=O)c1ccncc1)c1ccc(CO)o1)c1cnc2ccccc2c1`, for which the composite z-score is -0.376 in assay [1]; 1.03 in assay [2]; 0.0235 in [3]; 1.2 in assay [4]; 1.73 in assay [5]; 1.5 in assay [6]. The composite z-score in assay [7] was 1.34; in assay [9] it was 0.668; in assay [10], 0.115. For the same molecule, the z-score in assay [8] is 0.487 (inactive).

Take `C[C@]12C(=O)N(CCCCCCO)[C@@H]3C(=O)N(c4ccc(Cl)cc4)CC=CC31O[C@@H]1/C=C\CCCOC(=O)C12` (stereo not given in full): the composite z-score was 0.299 in assay [1]; -0.268 in assay [2]; -0.121 in [3]; -0.387 in assay [4]; -1.02 in assay [5]; 0.0955 in [6]. Moreover, the figures for the composite z-score in assay [7], in assay [9] and in assay [10] were 1.2, -0.21 and -0.132, respectively. Moreover, in assay [8], the z-score was -0.621 (inactive).

Consider `COCCCNC(=O)[C@]1(Cc2ccccc2N=[N+]=[N-])N=C(c2ccc(OCCCO)cc2)O[C@@H]1c1ccccc1N=[N+]=[N-]`, for which the composite z-score was 0.421 in [1]; -0.0585 in [2]; 0.0797 in assay [3]; 0.491 in assay [4]; 1.3 in assay [5]; 1.86 in assay [6]. Besides, the composite z-score is 1.15 in assay [7], 0.847 in [9] and -0.0296 in assay [10]. Besides, the z-score in assay [8] was -1.93 (inactive).

Regarding `COc1cc2c(cc1OC)CN(C(=O)[C@H]1[C@@H]3C(=O)O[C@@H](c4ccccc4)[C@@H](c4ccccc4)N3[C@@H](c3ccc(OCCO)cc3)[C@]13C(=O)Nc1ccc(C#CCCO)cc13)CC2`, the composite z-score is -0.0463 in [1]; 0.853 in assay [2]; 0.0746 in assay [3]; 0.844 in assay [4]; 1.43 in assay [5]; 1.39 in assay [6]. For the same molecule, the composite z-score in assay [7] came to 0.874; in assay [9] it was 0.707; in assay [10] it was 0.305. In addition, in [8], the z-score is -0.0164 (inactive).

Turning to `C=CCN1C(=O)[C@@]2(CCC(=O)OC(C)(C)C)N=C(c3ccc(OCCCO)cc3)O[C@H]2c2ccccc21`, the composite z-score in assay [1] turned out to be 0.324; in assay [2], 0.198; in [3], 0.0698; in assay [4], 0.0883; in [5] it was 0.724; in [6], 0.82. Further, the composite z-score in [7] was 1.21; in assay [9], 0.278; in assay [10], -0.195. In [8], the z-score is -2.47 (inactive).

For the molecule `C=CCOC(=O)[C@H]1[C@@H]2C(=O)O[C@@H](c3ccccc3)[C@@H](c3ccccc3)N2[C@@H](c2ccc(OCCOC(=O)[C@H]3C[C@H]4C(=O)N[C@@H](Cc5ccccc5)C(=O)N4[C@H]3c3ccc(O)cc3)cc2)[C@]12C(=O)Nc1ccc(I)cc12`, the composite z-score is 0.558 in assay [1]; 0.412 in [2]; -0.0093 in [3]; 0.979 in assay [4]; 0.779 in assay [5]; 0.932 in assay [6]. For the same molecule, the composite z-score was 1.21 in [7], 2.17 in assay [9] and -0.582 in assay [10]. For the same molecule, the z-score in [8] is 0.808 (inactive).

Turning to `Cc1ccc(S[C@]2(C(=O)NCC(C)C)CC(=O)N(Cc3ccccc3Cl)[C@@H]2c2ccc(CO)cc2I)cc1`, the composite z-score in [1] was 0.699; in [2], 1.65; in assay [3], -0.0818; in [4], 0.452; in [5] it was -1.11; in assay [6], 1.54. For the same molecule, the composite z-score is 1.36 in assay [7], -0.414 in assay [9] and -0.0645 in assay [10]. Also, the z-score in [8] is -1.45 (inactive).

Consider `COC(=O)[C@@]1(Cc2ccc(OC)cc2)[C@H]2c3cc(C(=O)N(C)C)n(Cc4nc5ccccc5[nH]4)c3C[C@H]2CN1C(=O)c1ccccc1`, for which the composite z-score in assay [1] was 0.0732; in assay [2] it was -0.401; in [3], 0.212; in [4], 0.874; in [5], 1.76; in [6], 1.82. Also, the composite z-score was found to be 1.23 in [7], 1.09 in assay [9] and 0.147 in assay [10]. Further, the z-score in assay [8] is -1.62 (inactive).

Take `O=C1O[C@@H](c2ccccc2)[C@@H](c2ccccc2)N2[C@@H](c3ccc(O)cc3)[C@]3(C(=O)Nc4ccc(C#CC5=CCCCC5)cc43)[C@@H](C(=O)N3CCN(c4ncccn4)CC3)[C@H]12`: the composite z-score in assay [1] was -0.397; in assay [2] it was 0.892; in assay [3] it was -0.0287; in assay [4] it was 0.323; in [5], 0.846; in assay [6], 0.901. The composite z-score is 1.2 in [7], 0.207 in assay [9] and 0.0116 in assay [10]. Moreover, the z-score in assay [8] is 0.795 (inactive).

These data come from PubChem BioAssay.
